# Results filed as inconclusive are left out. Activity calls are given as the source filed them. Unless noted, the rule behind the calls is not given here.
# Tests used:
# [1] = qHTS profiling of the MIPE4 collection as inhibitors of Plasmodium falciparum (3D7) proliferation (AID 743344);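 note: scaled between DMSO vehicle wells and 0.29 µM artemisinin as full inhibition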; conditions: P. falciparum 3D7 in erythrocytes, SYBR Green DNA fluorescence, 72 h; at 28.5 µM unless noted
# Method in brief: (§1)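 Parasite DNA was quantified by SYBR Green I fluorescence (ex 485, em 535 nm) after overnight lysis in saponin/Triton buffer at room temperature. Cultures at 0.3% parasitemia and 2.5% hematocrit were first exposed to compound for 72 h at 37 C; signals were normalised to artemisinin (0.29 uM) and vehicle wells.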
# [2] = qHTS profiling of the MIPE4 collection as inhibitors of Plasmodium falciparum (DD2) proliferation (AID 743345); conditions: P. falciparum Dd2 in erythrocytes, SYBR Green DNA, 72 h; at 28.5 µM unless noted
# Method in brief: as §1
# [3] = qHTS profiling of the MIPE4 collection as inhibitors of Plasmodium falciparum (DD2) proliferation (Rep 2) (AID 743346); conditions: P. falciparum Dd2 in erythrocytes, SYBR Green DNA, 72 h; at 28.5 µM unless noted
# Method in brief: as §1
# [4] = qHTS profiling of the MIPE4 collection as inhibitors of Plasmodium falciparum (HB3) proliferation (AID 743347);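 note: plate controls were DMSO vehicle wells for no effect and artemisinin wells for full effect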; conditions: P. falciparum HB3 in erythrocytes, SYBR Green DNA, 72 h; at 28.5 µM unless noted
# Method in brief: as §1
# [5] = High-throughput drug toxicity screening in the BPDCN cell line Gen2.2 (AID 1224824); conditions: Gen2.2 BPDCN cells; at 45.8 µM (top of the series) unless noted;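 note: cells exposed to compounds for 48 h before reading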
# Method in brief: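 Seed 500 exponentially growing Gen2.2 cells/well; add compounds by pin tool; incubate 48 h, 37 °C, 5% CO2; add CellTiter-Glo, 15 min RT; read luminescence. % activity vs DMSO (100%) and bortezomib (0%).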
# [6] = qHTS assay for measurement of the activity of small molecule inhibitors on Zika virus induced Caspase-3 activity in human iPSC derived neural progenitor cells (hNPCs) (AID 1224857; active = well fitted curve in the direction sought with a large enough effect; an effect the other way counts as inactive or inconclusive; note: % of control where 0% means no effect; nearly all actives have a fitted effect of over 65% in size)
# Method in brief: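 Percent inhibition of virus-induced caspase-3/7 luminescence (Caspase-Glo), scaled between uninfected cells and Zika-infected cells. hNPCs received compound 1 hr before ZIKV at 2 FFU/cell, with 6 hours infection at 37 C.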
# [7] = qHTS assay for measurement of the activity of small molecule inhibitors on Zika virus induced Caspase-3 activity in human astrocytoma cells (AID 1224859; active = well fitted curve in the direction sought with a large enough effect; an effect the other way counts as inactive or inconclusive;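 note: plate controls were ZIKV-infected untreated cells for no effect and uninfected cells for full effect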)
# Method in brief: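 Luminescent caspase-3/7 read-out (30 min reagent, room temperature) in human SNB-19 cells infected 6 h with ZIKV (2 FFU/cell) after 1 h compound pre-incubation; Data were normalised to uninfected and infected wells.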
# [8] = qHTS Screen of the MIPE 4.0 Collection Against Ewings Sarcoma (TC71) (AID 1259253; active = well fitted curve in the direction sought with a large enough effect; an effect the other way counts as inactive or inconclusive; note: nearly all actives have a fitted effect of over 40% in size; note: potency is the fitted concentration of half-maximal effect)
# Method in brief: (§2)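 After a 4 h attachment period in RPMI/5% FBS, cells were pin-dosed with test compounds; DMSO served as negative and 9.2 uM bortezomib (final) as positive control. Luminescent CellTiter-Glo signal at 48 h defined viability.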
# [9] = qHTS Screen of the MIPE 4.0 Collection Against Ewings Sarcoma (EW8) (AID 1259255; active = well fitted curve in the direction sought with a large enough effect; an effect the other way counts as inactive or inconclusive; note: nearly all actives have a fitted effect of over 35% in size; note: potency is the fitted concentration of half-maximal effect;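 for viability: 100% = DMSO-treated cells and 0% = medium-only wells without cells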)
# Method in brief: as §2
# [10] = qHTS Screen of the MIPE 4.0 Collection Against Ewings Sarcoma (TC32) (AID 1259256; active = well fitted curve in the direction sought with a large enough effect; an effect the other way counts as inactive or inconclusive; note: nearly all actives have a fitted effect of over 45% in size; note: potency is the fitted concentration of half-maximal effect)
# Method in brief: as §2
# [11] = qHTS Screen of the MIPE 4.0 Collection Against Ewings Sarcoma (RDES) (AID 1259252; active = well fitted curve in the direction sought with a large enough effect; an effect the other way counts as inactive or inconclusive; note: nearly all actives have a fitted effect of over 35% in size; note: potency is the fitted concentration of half-maximal effect)
# Method in brief: as §2
# [12] = qHTS assay to identify small molecule inhibitors of chordoma cells - UCH-2 (AID 1259356; active = well fitted curve in the direction sought with a large enough effect; an effect the other way counts as inactive or inconclusive; note: % is set by controls: 0 for no effect and ±100 for the full control effect)
# [13] = P-glycoprotein substrates identified in KB-3-1 adenocarcinoma cell line, qHTS therapeutic library screen (AID 1346986; active = well fitted curve in the direction sought with a large enough effect; an effect the other way counts as inactive or inconclusive; note: nearly all actives have a fitted effect of over 60% in size)
# Method in brief: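 Dose-response cytotoxicity, KB-3-1 vs P-gp-high KB-8-5-11, no colchicine in assay medium. Read: CellTiter-Glo at 72 h.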
smiles,measurement,setting,value
Cc1nc(C(=O)NCC(=O)O)c(O)c2ccc(Oc3ccccc3)cc12,"parasite growth, % of DMSO control",[1],86.9%
same,"parasite growth remaining, % of DMSO control (lower = more inhibition)",[2],95.5%
same,"parasite growth, % of control (lower = inhibition)",[3],67.9%
same,"growth, % of control",[4],69.9%
same,"cell viability, % of control (lower = more cytotoxic)",[5],54.1%
same,Potency,[6],inactive
same,Potency,[7],inactive
same,Potency,[8],inactive
same,Potency,[9],inactive
same,Potency,[10],inactive
CN[C@@H]1CN(c2ccc3c(=O)c(C(=O)O)cn(-c4nccs4)c3n2)C[C@@H]1OC,"parasite growth, % of DMSO control",[1],9.37% [at 9.64 µM]
same,"parasite growth remaining, % of DMSO control (lower = more inhibition)",[2],7.58% [at 9.64 µM]
same,"parasite growth, % of control (lower = inhibition)",[3],8.12% [at 9.64 µM]
same,"growth, % of control",[4],8.57% [at 9.64 µM]
same,"cell viability, % of control (lower = more cytotoxic)",[5],7.46% [at 23.2 µM]
same,Potency,[7],inactive
same,Potency,[11],1290 nM (active)
same,Potency,[8],645 nM (active)
same,Potency,[9],323 nM (active)
CO[C@H]1C=CO[C@@]2(C)Oc3c(C)c(O)c4c(O)c(c(C=NN5CCN(C)CC5)c(O)c4c3C2=O)NC(=O)C(C)=CC=C[C@H](C)[C@H](O)[C@@H](C)[C@@H](O)[C@@H](C)[C@H](OC(C)=O)[C@H]1C,"parasite growth, % of DMSO control",[1],5.51% [at 5.51 µM]
same,"parasite growth remaining, % of DMSO control (lower = more inhibition)",[2],11.4% [at 5.51 µM]
same,"parasite growth, % of control (lower = inhibition)",[3],10.3% [at 5.51 µM]
same,"growth, % of control",[4],3.06% [at 5.51 µM]
same,"cell viability, % of control (lower = more cytotoxic)",[5],73% [at 15.3 µM]
same,Potency,[6],inactive
same,Potency,[7],inactive
same,Potency,[11],inactive
CN(C)CCOc1ccc(-c2nc(-c3ccc4c(c3)CCC4=NO)c(-c3ccncc3)[nH]2)cc1,"parasite growth, % of DMSO control",[1],4.92%
same,"parasite growth remaining, % of DMSO control (lower = more inhibition)",[2],6.01%
same,"growth, % of control",[4],2.95%
same,"cell viability, % of control (lower = more cytotoxic)",[5],7.29%
same,Potency,[7],inactive
same,Potency,[11],33200 nM (active)
same,Potency,[8],26400 nM (active)
same,Potency,[10],23500 nM (active)
COc1c(C)c2c(c(O)c1CC=C(C)CCC(=O)OCCN1CCOCC1)C(=O)OC2,"parasite growth, % of DMSO control",[1],16.6%
same,"parasite growth remaining, % of DMSO control (lower = more inhibition)",[2],18.6%
same,"parasite growth, % of control (lower = inhibition)",[3],15.1%
same,"growth, % of control",[4],9.76%
same,"cell viability, % of control (lower = more cytotoxic)",[5],164%
same,Potency,[6],inactive
same,Potency,[7],inactive
same,Potency,[8],1480 nM (active)
same,Potency,[9],1050 nM (active)
same,Potency,[10],1320 nM (active)
same,outcome,[12],inactive
COc1cc2ncnc(Nc3cc(Br)c(O)c(Br)c3)c2cc1OC,"parasite growth, % of DMSO control",[1],10.7%
same,"parasite growth remaining, % of DMSO control (lower = more inhibition)",[2],54.4%
same,"parasite growth, % of control (lower = inhibition)",[3],43.2%
same,"growth, % of control",[4],5.25%
same,"cell viability, % of control (lower = more cytotoxic)",[5],15.7%
same,Potency,[6],inactive
same,Potency,[7],inactive
same,Potency,[11],41.8 nM (active)
same,Potency,[8],59 nM (active)
same,Potency,[10],418 nM (active)
same,Potency,[13],inactive
CCC(=C(c1ccc(O)cc1)c1ccc(OCCNC)cc1)c1ccccc1,"parasite growth, % of DMSO control",[1],5.26%
same,"parasite growth remaining, % of DMSO control (lower = more inhibition)",[2],15.1%
same,"parasite growth, % of control (lower = inhibition)",[3],13.1%
same,"growth, % of control",[4],3.87%
same,"cell viability, % of control (lower = more cytotoxic)",[5],16.9%
same,Potency,[7],inactive
same,Potency,[8],20900 nM (active)
same,Potency,[9],26400 nM (active)
same,Potency,[10],23500 nM (active)
